Where “and” joins values, the source holds several entries; their conditions need not be identical. Equal entries are not always repeated. About 2,000 (36%) of roughly 5,500 compounds were called active. Inconclusive results (about 18%) are left out. Cut-off read from the data, not from the text of the source: active = normalized growth mostly below about 0.91 (no sharp cut-off); inconclusive = no clear call, values can overlap the other calls; inactive = mostly above about 0.92. The list shows a part of the results.
Assay: chemical genetic growth profiling, strain panel (AID 1159580);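 note: tested at 20 µM; growth read once vehicle control cultures reached saturation at 30 °C; 1 = growth at the plate median or of vehicle wells; lower values mean less growth of the strain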
Conditions: S. cerevisiae deletion strains, growth OD

Measured: normalized growth

Cc1occc(=O)c1O
inactive: locus YAL021C, strain ccr4, active compounds read low 0.964 | locus YAL026C, strain drs2, active compounds read low 0.972 | locus YAL030W, strain snc1, active compounds read low 0.949 | locus YBL061C, strain skt5, active compounds read low 0.969 | locus YBR009C, strain hhf1, active compounds read low 0.984 | locus YBR021W, strain FUR4, active compounds read low 1 | locus YBR023C, strain chs3, active compounds read low 0.976 | locus YBR171W, strain sec66, active compounds read low 0.975 | locus YBR229C, strain ROT2, active compounds read low 1 | locus YBR231C, strain swc5, active compounds read low 0.964 | locus YBR279W, strain paf1, active compounds read low 0.944 | locus YCL011C, strain gbp2, active compounds read low 0.956 | locus YCL016C, strain dcc1, active compounds read low 0.978 | locus YCL029C, strain bik1, active compounds read low 1.02 | locus YCL061C, strain MRC1, active compounds read low 0.987 | locus YCL069W, strain vba3, active compounds read low 0.978 | locus YCR088W, strain abp1, active compounds read low 0.965 | locus YDL005C, strain med2, active compounds read low 0.967 | locus YDL035C, strain GPR1, active compounds read low 1.01 | locus YDL040C, strain nat1, active compounds read low 0.971 | locus YDL074C, strain BRE1, active compounds read low 1.01 | locus YDL101C, strain DUN1, active compounds read low 1.01 | locus YDL185W, strain tfp1, active compounds read low 1.01 | locus YDL192W, strain arf1, active compounds read low 1.02 | locus YDR001C, strain nth1, active compounds read low 0.953 | locus YDR069C, strain doa4, active compounds read low 1 | locus YDR101C, strain arx1, active compounds read low 0.991 | locus YDR137W, strain rgp1, active compounds read low 0.945 | locus YDR159W, strain sac3, active compounds read low 0.971 | locus YDR162C, strain NBP2, active compounds read low 1.02 | locus YDR195W, strain ref2 0.953 | locus YDR297W, strain sur2, active compounds read low 0.971 | locus YDR318W, strain mcm21, active compounds read low 1.02 | locus YDR334W, strain swr1, active compounds read low 0.929 | locus YDR335W, strain msn5, active compounds read low 0.964 | locus YDR388W, active compounds read low 1.01 | locus YDR392W, strain spt3, active compounds read low 0.917 | locus YDR502C, strain sam2, active compounds read low 0.999 | locus YEL003W, strain gim4, active compounds read low 0.956 | locus YEL037C, strain rad23, active compounds read low 0.961 | locus YEL061C, strain CIN8 (second series), active compounds read low 0.953 | locus YEL061C, strain CIN8, active compounds read low 1 | locus YER015W, strain faa2, active compounds read low 0.964 | locus YER016W, strain bim1, active compounds read low 0.958 | locus YER110C, active compounds read low 1.01 | locus YER111C, strain swi4, active compounds read low 0.966 | locus YER155C, strain BEM2 (second series), active compounds read low 0.97 | locus YER155C, strain BEM2, active compounds read low 0.993 | locus YER167W, strain BCK2, active compounds read low 0.995 | locus YFR010W, strain ubp6, active compounds read low 0.96 | locus YGL078C, strain dbp3, active compounds read low 1.03 | locus YGL086W, strain mad1, active compounds read low 0.982 | locus YGL167C, strain pmr1, active compounds read low 0.961 | locus YGL173C, strain kem1, active compounds read low 0.957 | locus YGL227W, strain vid30, active compounds read low 0.966 | locus YGL240W, strain doc1, active compounds read low 0.971 | locus YGL248W, strain PDE1, active compounds read low 1.01 | locus YGL253W, strain hxk2, active compounds read low 0.974 | locus YGR135W, strain pre9, active compounds read low 1.03 | locus YGR252W, strain gcn5, active compounds read low 1.08 | locus YHR013C, strain ard1, active compounds read low 0.947 | locus YHR027C, strain rpn1, active compounds read low 0.979 | locus YHR030C, strain SLT2, active compounds read low 1.01 and 1.04 | locus YHR079C, strain IRE1 (second series), active compounds read low 1.01 | locus YHR079C, strain IRE1, active compounds read low 1.03 | locus YHR094C, strain hxt1, active compounds read low 1.01 | locus YHR129C, strain ARP1, active compounds read low 1.01 | locus YHR142W, strain chs7, active compounds read low 0.919 | locus YHR200W, strain rpn10, active compounds read low 1.01 | locus YIL066C, strain RNR3, active compounds read low 1.01 | locus YIL073C, strain SPO22, active compounds read low 1.06 | locus YIL125W, strain kgd1, active compounds read low 1.02 | locus YIR030C, strain dcg1, active compounds read low 1 | locus YJL092W, strain hpr5, active compounds read low 0.976 | locus YJL095W, strain BCK1 (second series), active compounds read low 0.962 | locus YJL095W, strain BCK1, active compounds read low 1.01 and 1.02 | locus YJL115W, strain asf1, active compounds read low 0.95 | locus YJL129C, strain trk1, active compounds read low 0.95 | locus YJL134W, strain LCB3, active compounds read low 1.01 | locus YJL154C, strain vps35, active compounds read low 0.953 | locus YJL164C, strain tpk1, active compounds read low 0.969 | locus YJL166W, strain qcr8, active compounds read low 0.953 | locus YJL168C, strain set2, active compounds read low 0.999 | locus YJL187C, strain SWE1 (second series), active compounds read low 1.01 | locus YJL187C, strain SWE1, active compounds read low 0.977 | locus YJR043C, strain POL32, active compounds read low 1.01 | locus YJR066W, strain TOR1, active compounds read low 0.991
